In article PMC7862700, “An all-to-all approach to the identification of sequence-specific readers for epigenetic DNA modifications on cytosine”:

Tests used:
Test in all cases: DAPPL (digital affinity profiling via proximity ligation, sequencing); 10 mM Tris-HCl pH 7.5, 50 mM NaCl, 1 mM DTT, 4% glycerol, room temperature, 30 min; GST-TFs on glutathione beads, 16-mer random dsDNA library, 0.1% formaldehyde crosslink after washing; high values mean tight binding
Settings in all cases: protein: recombinant; tags: N-terminal GST; dsDNA, one strand shown
FLI1 = biological target: T1, FLI1 (Homo sapiens, UniProt Q01543 1-452)
T1 sequence: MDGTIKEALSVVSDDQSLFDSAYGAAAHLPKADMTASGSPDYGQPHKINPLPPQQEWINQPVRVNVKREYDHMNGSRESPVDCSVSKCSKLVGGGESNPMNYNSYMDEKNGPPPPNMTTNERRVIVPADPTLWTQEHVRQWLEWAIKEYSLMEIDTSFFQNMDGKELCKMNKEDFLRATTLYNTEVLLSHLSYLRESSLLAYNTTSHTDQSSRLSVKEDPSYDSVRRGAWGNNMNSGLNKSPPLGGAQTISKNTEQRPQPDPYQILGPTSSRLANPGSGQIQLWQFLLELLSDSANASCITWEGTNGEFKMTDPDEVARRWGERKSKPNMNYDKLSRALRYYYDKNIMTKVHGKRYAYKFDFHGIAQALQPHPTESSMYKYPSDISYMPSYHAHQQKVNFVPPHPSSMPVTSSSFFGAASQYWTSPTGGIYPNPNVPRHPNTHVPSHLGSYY
How it was run: (§1)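 The binding signal reported is, for every hexamer, its read frequency for a factor over its read frequency for the tag-only sample. Reads came from pools of yeast-expressed, GST-fused human transcription factors on glutathione beads, barcoded with DNA and mixed with that sample, which were incubated with 200 nmole of a random double-stranded 16-mer DNA library in Tris/NaCl/DTT/glycerol buffer at room temperature for 30 min. After washing, the pools were crosslinked with 0.1% formaldehyde, proximity-ligated with BsaI/T4 ligase for 1 h at 37 °C, PCR-amplified and sequenced on an Illumina NextSeq500.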

ELK1 = biological target: T2, ELK1 (Homo sapiens, UniProt P19419 1-428)
T2 sequence: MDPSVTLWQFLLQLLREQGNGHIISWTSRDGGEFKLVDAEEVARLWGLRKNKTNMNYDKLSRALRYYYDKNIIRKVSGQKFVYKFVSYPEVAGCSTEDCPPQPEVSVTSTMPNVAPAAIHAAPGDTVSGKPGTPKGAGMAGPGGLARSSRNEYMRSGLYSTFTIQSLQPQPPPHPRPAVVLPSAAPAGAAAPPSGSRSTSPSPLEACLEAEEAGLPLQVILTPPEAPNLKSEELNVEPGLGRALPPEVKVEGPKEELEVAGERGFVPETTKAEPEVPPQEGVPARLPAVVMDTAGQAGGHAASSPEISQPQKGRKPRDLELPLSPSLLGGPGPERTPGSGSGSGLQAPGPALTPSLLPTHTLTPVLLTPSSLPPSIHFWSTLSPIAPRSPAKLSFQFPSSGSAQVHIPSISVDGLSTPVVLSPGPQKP
How it was run: as §1

GABPA = biological target: T3, GABPA (Homo sapiens, UniProt Q06546 1-454)
T3 sequence: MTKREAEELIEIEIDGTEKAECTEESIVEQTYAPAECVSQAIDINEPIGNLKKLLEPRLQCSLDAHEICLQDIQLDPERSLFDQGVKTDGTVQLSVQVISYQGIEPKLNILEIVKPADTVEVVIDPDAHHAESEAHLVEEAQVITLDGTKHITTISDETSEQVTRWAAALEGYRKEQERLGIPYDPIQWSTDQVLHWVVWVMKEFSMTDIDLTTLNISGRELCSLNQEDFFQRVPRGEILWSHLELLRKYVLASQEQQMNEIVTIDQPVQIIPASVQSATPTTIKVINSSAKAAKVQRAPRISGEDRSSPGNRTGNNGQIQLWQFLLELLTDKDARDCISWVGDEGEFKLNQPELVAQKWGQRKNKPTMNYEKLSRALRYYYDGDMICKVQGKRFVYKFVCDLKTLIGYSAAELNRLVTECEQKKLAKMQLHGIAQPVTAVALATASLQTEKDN
How it was run: as §1

ERG = biological target: T4, ERG (Homo sapiens, UniProt P11308 1-479)
T4 sequence: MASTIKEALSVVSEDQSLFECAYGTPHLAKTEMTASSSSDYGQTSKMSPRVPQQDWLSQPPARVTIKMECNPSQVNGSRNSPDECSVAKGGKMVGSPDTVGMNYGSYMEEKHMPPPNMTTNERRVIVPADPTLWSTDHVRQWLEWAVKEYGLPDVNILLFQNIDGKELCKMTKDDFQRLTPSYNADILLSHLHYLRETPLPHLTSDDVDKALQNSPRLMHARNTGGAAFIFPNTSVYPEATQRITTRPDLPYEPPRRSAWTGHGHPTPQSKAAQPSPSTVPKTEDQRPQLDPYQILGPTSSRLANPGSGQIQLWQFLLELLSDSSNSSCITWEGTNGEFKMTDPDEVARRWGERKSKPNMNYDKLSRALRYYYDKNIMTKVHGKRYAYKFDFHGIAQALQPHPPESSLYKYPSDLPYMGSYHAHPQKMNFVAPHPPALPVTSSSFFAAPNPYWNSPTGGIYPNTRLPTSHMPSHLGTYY
How it was run: as §1

ELF1 = ELF1 (Homo sapiens, UniProt P32519 1-619)
Chain of ELF1 (P32519 whole entry): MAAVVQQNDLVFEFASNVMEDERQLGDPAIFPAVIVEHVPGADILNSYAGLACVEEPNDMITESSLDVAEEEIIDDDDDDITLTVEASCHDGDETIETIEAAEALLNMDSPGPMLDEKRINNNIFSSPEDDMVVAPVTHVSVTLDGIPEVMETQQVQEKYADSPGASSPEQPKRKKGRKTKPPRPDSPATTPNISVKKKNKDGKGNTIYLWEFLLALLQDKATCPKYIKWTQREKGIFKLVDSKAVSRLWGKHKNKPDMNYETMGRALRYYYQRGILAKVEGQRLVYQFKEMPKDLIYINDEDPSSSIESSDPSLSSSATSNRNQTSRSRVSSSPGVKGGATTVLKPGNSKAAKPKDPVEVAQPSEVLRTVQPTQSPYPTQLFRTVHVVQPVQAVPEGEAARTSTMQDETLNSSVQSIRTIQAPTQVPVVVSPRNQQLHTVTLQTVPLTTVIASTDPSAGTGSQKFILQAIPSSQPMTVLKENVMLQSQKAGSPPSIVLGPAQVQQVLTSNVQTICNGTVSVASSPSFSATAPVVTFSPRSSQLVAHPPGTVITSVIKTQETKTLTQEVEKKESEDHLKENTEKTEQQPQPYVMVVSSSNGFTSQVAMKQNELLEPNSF
How it was run: as §1

EHF = biological target: T5, EHF (Homo sapiens, UniProt Q9NZC4 1-300)
T5 sequence: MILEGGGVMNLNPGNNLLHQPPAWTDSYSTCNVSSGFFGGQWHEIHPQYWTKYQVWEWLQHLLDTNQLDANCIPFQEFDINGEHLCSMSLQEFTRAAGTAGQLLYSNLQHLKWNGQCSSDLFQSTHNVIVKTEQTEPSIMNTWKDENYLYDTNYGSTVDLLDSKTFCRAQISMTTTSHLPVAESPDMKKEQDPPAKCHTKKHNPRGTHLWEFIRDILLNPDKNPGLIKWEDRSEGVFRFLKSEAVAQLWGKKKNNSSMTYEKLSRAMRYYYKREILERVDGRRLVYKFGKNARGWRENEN
How it was run: as §1

SPI1 = SPI1 (Homo sapiens, UniProt P17947 1-270)
How it was run: as §1

SPIB = SPIB (Homo sapiens, UniProt Q01892 1-262)
Chain of SPIB (Q01892 whole entry): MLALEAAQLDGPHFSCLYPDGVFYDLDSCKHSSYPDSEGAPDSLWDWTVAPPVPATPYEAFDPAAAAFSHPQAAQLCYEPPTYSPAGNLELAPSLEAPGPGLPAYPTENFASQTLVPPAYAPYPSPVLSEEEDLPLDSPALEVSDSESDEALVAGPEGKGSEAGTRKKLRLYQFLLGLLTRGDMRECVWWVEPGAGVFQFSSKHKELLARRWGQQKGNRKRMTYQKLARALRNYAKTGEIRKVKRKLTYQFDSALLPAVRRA
How it was run: as §1

ELK3 = biological target: T6, ELK3 (Homo sapiens, UniProt P41970 1-407)
T6 sequence: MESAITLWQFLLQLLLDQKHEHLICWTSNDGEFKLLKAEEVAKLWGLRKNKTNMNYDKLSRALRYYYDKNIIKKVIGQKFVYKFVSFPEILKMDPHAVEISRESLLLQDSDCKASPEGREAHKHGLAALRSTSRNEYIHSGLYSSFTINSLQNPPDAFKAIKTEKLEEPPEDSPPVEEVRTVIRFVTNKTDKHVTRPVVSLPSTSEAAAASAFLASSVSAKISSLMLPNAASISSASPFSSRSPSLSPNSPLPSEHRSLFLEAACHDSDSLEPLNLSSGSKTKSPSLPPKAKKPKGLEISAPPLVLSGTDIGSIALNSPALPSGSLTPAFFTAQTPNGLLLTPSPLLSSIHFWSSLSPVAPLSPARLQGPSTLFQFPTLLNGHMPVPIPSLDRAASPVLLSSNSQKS
How it was run: as §1

TGATTT was tested, and the binding signal (FLI1) was 1.29 fold enrichment (6-mer frequency, TF over GST control), the binding signal (ELK1) was 1.2 fold enrichment (6-mer frequency, TF over GST control) and the binding signal (GABPA) was 1.33 fold enrichment (6-mer frequency, TF over GST control). The binding signal (ERG) was 1.35 fold enrichment (6-mer frequency, TF over GST control), the binding signal (ELF1) was 1.23 fold enrichment (6-mer frequency, TF over GST control) and the binding signal (EHF) was 1.18 fold enrichment (6-mer frequency, TF over GST control). The binding signal (SPI1) was 1.21 fold enrichment (6-mer frequency, TF over GST control), the binding signal (SPIB) was 1.23 fold enrichment (6-mer frequency, TF over GST control) and the binding signal (ELK3) was 1.11 fold enrichment (6-mer frequency, TF over GST control).
